Measurements taken from PubChem BioAssay (NCI).
Compounds without any hit were thinned out: in the full panel of roughly 83,000, 20% have a hit.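 48-hour exposure, single concentration, 96-well plates; percent growth endpoint where 0 means no net growth. Active: below 10.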 Values without a mark were called inactive. The source made the active and inactive calls.

Test system: SR leukemia
Assay: NCI-60 one-dose screen, 48 h (100 = growth as untreated, 0 = no growth, -100 = all killed)
Conditions: 10 µM unless noted
Procedure: Growth inhibition of the SR human tumor cell line is measured as a screen for anti-cancer activity. Cells are grown in 96 well plates and exposed to the test compound for 48 hours. Compounds are tested at a single concentration, which is 10^-5 M for most compounds. The reported endpoint is percent growth (GI% or GIPRCNT), where numbers from 0 - 100% represent growth inhibition, and numbers from -100% - 0 represent cell death. For example, a value of 40 represents 60% growth inhibition. A value of 0 means no net growth occurred over the course of the experiment. A value of -40 indicates 40% of cells at the beginning of the experiment died by the end of the experiment. A value of -100 means all cells are dead at the end of the experiment.
NCI-60 Human Tumor Cell Lines Screen was performed using the standard one-dose NCI protocol, which is described in more detail at https://dtp.cancer.gov/discovery_development/nci-60/default.htm.
Compounds with GIPRCNT values below 10 were considered active. Activity score was based on GIPRCNT using the following formula: […]
Score is 0 for GIPRCNT values of 100 or above, 50 for GIPRCNT values of 0, and 100 for GIPRCNT values of -100.

SMILES	growth
O=C(c1ccccc1)c1ccccc1-c1ccccc1	19.2%
O=C(O)CS(=O)c1ccc(Cl)cc1 (stereo not given)	84.9%
CN(C)CCOC(=O)C(C)(C)C	99.5%
COC1=CC(c2ccc[nH]2)=N/C1=C\c1[nH]c(C)c(C(=O)CCCCC(=O)NC(C)(C)C)c1C	83.4%
Cc1cc(CSc2ccc(Cl)cc2)ccc1N	93.5%
COc1ccc(C(=O)NCCNc2nccc(-c3c(-c4ccc(F)cc4)nc4sccn34)n2)cc1	44.1%
NC(N)=N/N=C/c1cccc(Br)c1	104%
CCC(C)[C@H](NC(=O)Nc1cc(C(F)(F)F)cc(C(F)(F)F)c1)C(=O)N[C@@H](Cc1cn(C)cn1)C(=O)OC (stereo not given in full)	-37.8% [100 µM] (active)
CC(=O)Nc1nc(C)c(C(=O)N/N=C/N2CCCCC2)s1	104%
COc1ccc(Cn2cc3c(c2-c2ccccc2)CCc2cnoc2-3)cc1OC	18.4%
CCN(CC)c1ccc2nc3ccc(N=Nc4ccc(O)cc4)cc3[n+](-c3ccccc3)c2c1	49%
CCCCCCCCC1OC1CCCCCCCC(=O)O (stereo not given)	101%
CCCCCCCCCCCCCCCCCC1=NCCN1CS(=O)(=O)O	-3.33% (active)
COc1ccc(-c2nnc(SCC(=O)Nc3ccc(C(=O)/C=C/c4cc(OC)c(OC)c(OC)c4)cc3)n2-c2ccccc2)cc1OC	75% [100 µM]
Cc1c(O)c(N=Nc2ccc(C(=O)O)c(O)c2)c2ccccc2c1O	85.8%
O=C(Nc1ccc(-n2cc(-c3ccncc3)c(-c3ccc(Cl)c(O)c3)n2)cc1)Nc1cc(C(F)(F)F)cc(C(F)(F)F)c1	-0.887% (active)
CC(O)C(N)=O (stereo not given)	102%
O=C1C(Br)=CC2C1C1C3CCC3C2(Br)C12OCCO2 (stereo not given)	4.59% (active)
c1ccc(Nc2ncc3c(n2)-c2cccn2CC3)cc1	101%
N=C(N)c1ccc(-c2ccc(-c3ccc(Cl)cc3)s2)s1	-30.1% (active)

SMILES	growth
CCCNC(=O)Oc1ccc(/C(=C(/CC)Cc2ccccc2)c2ccc(OCCN(CC)CC)cc2)cc1	-28.6% (active)
COc1ccccc1CNCCCN1C(=O)c2ccc3c4c(ccc(c24)C1=O)C(=O)N(CCCNCc1ccccc1OC)C3=O	-45.7% (active)
Cc1nn(-c2ccccc2)c(N)c1N=C1NC(=O)/C(=C/c2ccc(Cl)cc2)S1	34.1%
Brc1c(-c2ccncc2)nc2n1CCS2	52.9%
Nc1ccc(S(=O)(=O)Nc2cc(F)cc(F)c2)cc1	112%
COc1cccc(-c2cc(-c3cc4ccccc4oc3=O)nc(N)n2)c1	92.3%
COC(c1ccccc1)C(Br)C(=O)c1ccccc1 (stereo not given)	79.7%
CCOC(=O)c1cc(C(=O)c2ccc(Br)cc2)n2cc(C)cc(C)c12	98.1%
COc1cc2ncnc(-n3ncc4cc(NC(=O)Nc5ccccc5)ccc43)c2cc1OC	26.6%
CC(C)OC(=O)[C@H](C)N[P@@](=O)(OC[C@@]1(C)O[C@@H](n2cc(F)c(N)nc2=O)C[C@@H]1O[P@](=O)(N[C@@H](C)C(=O)OC(C)C)Oc1ccccc1)Oc1ccccc1	124%
O=C(NCCNCCO)c1cc([N+](=O)[O-])cc([N+](=O)[O-])c1O	99.8%
COc1cc2cn3c4ccc(O)cc4[nH]c(=O)c3c2cc1OC	-17.5% (active)
COc1cc(-c2c3c(cn2CCN2CCCCC2)-c2oncc2CC3)cc(OC)c1OC	92.5%
CC(=O)OC1CC2C3CCC4C[C@@H](NC(=O)C=C(C)C)CC[C@]4(C)C3CC[C@]2(C)[C@H]1C(C)N(C)C (stereo not given in full)	-21% (active)
O=Nc1ccc(O)c2ccccc12	11.5%
COc1cc(-c2nn(-c3ccc(NC(=O)c4ccc(Cl)c(C(F)(F)F)c4)cc3)cc2-c2ccncc2)ccc1Cl	2.82% (active)
C[C@]12C=CC(=O)C=C1[C@@H](F)C[C@@H]1[C@@H]2[C@@H](O)C[C@@]2(C)[C@H]1CC[C@]2(O)C(=O)CO	106%
N#Cc1c2ncccc2c2nnc3cc(Cl)c(Cl)cc3n12	70.2%
CCc1c(C)c2ccc(OCC(=O)N=Nc3c(O)[nH]c4ccccc34)c(C)c2oc1=O	8.17% (active)
CCCCCCN(CCCCCC)CCC(=O)Nc1ccc(S(=O)(=O)c2ccc(NC(=O)CCN(CCCCCC)CCCCCC)cc2)cc1	7.85% (active)
